Experimental data as given in PubChem BioAssay (NCATS).
Inconclusive results are not listed. Activity calls are given as the source filed them. The call rests on the fitted dose curve; in most records, active means well fitted inhibition curve with a large enough effect; inconclusive means small, poorly fitted or top-dose-only effect; inactive means flat fitted curve, though single readings scatter.

Experiments:
Assay in all cases: qHTS profiling for inhibitors of Plasmodium falciparum proliferation (AID 504749); further: nearly all actives have a fitted effect of over 60% in size
Conditions in all cases: P. falciparum in erythrocytes, SYBR Green DNA, 72 h; series mostly up to 28.7 µM
CP252 = system: CP252
Outline: (§1)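 Readout was DNA-dye fluorescence from lysed cultures, ex 485/em 535 nm. Parasitized red cells had grown 72 h with compound; data scaled between 0.29 uM artemisinin and DMSO wells and corrected using vehicle-only plates.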

CP256 = system: CP256
Outline: as §1

CP262 = system: CP262
Outline: as §1

CP265 = system: CP265
Outline: as §1

CP268 = system: CP268
Outline: as §1

CP269 = system: CP269
Outline: as §1

CP286 = system: CP286
Outline: as §1

CP291 = system: CP291
Outline: as §1

CP297 = system: CP297
Outline: as §1

CP305 = system: CP305
Outline: as §1

CP315 = system: CP315
Outline: as §1

CP325 = system: CP325
Outline: as §1

CP329 = system: CP329
Outline: as §1

CP335 = system: CP335
Outline: as §1

DFO2036 = system: DFO2036
Outline: as §1

DIV17 = system: DIV17
Outline: as §1

DIV30 = system: DIV30
Outline: as §1

Dd2 = system: Dd2
Outline: as §1

ECU = system: ECU
Outline: as §1

FAB9 = system: FAB9
Outline: as §1

GB4 = system: GB4
Outline: as §1

HB3 = system: HB3
Outline: as §1

JCK = system: JCK
Outline: as §1

N140 = system: N140
Outline: as §1

P93_24 = system: P93_24
Outline: as §1

P94_40 = system: P94_40
Outline: as §1

PAD = system: PAD
Outline: as §1

PC49 = system: PC49
Outline: as §1

SC27B = system: SC27B
Outline: as §1

TAB109 = system: TAB109
Outline: as §1

TAB113 = system: TAB113
Outline: as §1

TAB165 = system: TAB165
Outline: as §1

Measured: Potency

CO[C@H]1[C@@H](O)CC(OC2[C@@H](O)CC(OC3[C@@H](O)C[C@H](OC4CC[C@@]5(C)C(CCC6C5CC(O)[C@]5(C)[C@H](C7=CC(=O)OC7)CCC65O)C4)O[C@@H]3C)O[C@@H]2C)O[C@@H]1C (some centres not stated)
inactive: CP252 | CP256 | CP262 | CP265 | CP268 | CP269 | CP286 | CP291 | CP297 | CP305 | CP315 | CP325 | CP329 | CP335 | DFO2036 | DIV17 | DIV30 | Dd2 | ECU | FAB9 | GB4 | HB3 | JCK | N140 | P93_24 | P94_40 | PAD | PC49 | SC27B | TAB109 | TAB113 | TAB165
